Data on 15 compounds can be found in PubChem BioAssay.

The nature of assay [1]: A549 cell viability effects, profiling panel, calcein-AM fluorescence, 48 h, basal (AID 1162). Particulars: higher = more signal.
The nature of assay [2]: adipocyte viability effects, profiling panel, cell-based, 3T3-L1 adipocytes, calcein-AM fluorescence, 48 h, basal (AID 1163). Particulars: 3T3-L1 adipocytes viability, higher = more signal.
Assay [3] is described as follows: HepG2 cell viability effects, profiling panel, calcein-AM fluorescence, 48 h, basal (AID 1164). Particulars: higher = more signal.
Assay [4] is described as follows: MM1S cell viability effects, profiling panel, calcein-AM fluorescence, 48 h, basal (AID 1165).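 Also: viability of MM1S multiple myeloma cells under basal unstimulated conditions.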 Particulars: higher = more signal.
A short description of assay [5]: basal RPMI8226 viability, no added stimulus, profiling panel, cell-based, calcein-AM fluorescence, 48 h, PK04 Diversity Set (AID 1166).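 Also: cells grown under basal conditions without added stimulus.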 Conditions: RPMI8226 myeloma viability, higher = more signal.
Assay [6] can be described thus: basal HepG2 mitochondrial membrane potential changes, profiling panel, cell-based, JC-1 fluorescence, 24 h, 100 nL compound (AID 1167). Conditions: higher = more signal.
Assay [7] is described as follows: basal 3T3-L1 adipocyte mitochondrial potential changes, profiling panel, cell-based, JC-1 fluorescence, 3T3-L1 adipocytes, 24 h, 100 nL compound (AID 1168). Particulars: JC-1 mitochondrial fluorescence, higher = more signal, called active from +8 up or from −8 down.
Assay [8] in a line: basal RPMI8226 mitochondrial membrane potential changes, profiling panel, cell-based, JC-1 fluorescence, 24 h, 100 nL compound (AID 1169). Conditions: RPMI8226 myeloma, JC-1 mitochondrial potential fluorescence, higher = more signal.
Assay [9] can be described thus: basal MM1S mitochondrial membrane potential changes, profiling panel, cell-based, JC-1 fluorescence, 24 h, 100 nL compound (AID 1170). Particulars: higher = more signal.
The nature of assay [10]: A549 lung cancer cell viability effects, profiling panel, resazurin fluorescence, 24 h, PK04 Diversity Set (AID 1171). Particulars: higher = more signal, called active from +8 up or from −8 down. A general note: Alamar Blue is a resazurin reagent that responds to reducing activity.

Activity calls are given as the source filed them.
Also: test concentration not given here.

Take `CN(C)CCCCNC(=O)[C@H]1C[C@H]2C(=O)N[C@@H](CCCC[N+](C)(C)C)C(=O)N2[C@H]1c1ccc(O)cc1`: the z-score is -0.0568 in [1]; 0.29 in [2]; -0.172 in [3]; -0.178 in assay [4]; 0.733 in [5]; -0.445 in assay [6]. Also, the z-score in assay [7] is -0.763 (inactive); in [8] it was -0.101; in assay [9] it was -0.203; in assay [10], 0.625 (inactive).
For `CC(C)(C)OC(=O)CC[C@]12N=C(c3ccc(OCCCO)cc3)O[C@H]1c1ccccc1N(Cc1ccccc1)C2=O`, the z-score was 0.413 in assay [1]; 0.709 in assay [2]; 0.909 in assay [3]; -2.74 in assay [4]; -4.27 in [5]; 0.0521 in [6]. Moreover, the z-score was 1.16 (inactive) in [7], -1.2 in [8], -0.0831 in assay [9] and 1.66 (inactive) in assay [10].
On to `COC(=O)[C@@]1(Cc2ccccc2CN=[N+]=[N-])N=C(c2ccc(OCCCO)cc2)O[C@H]1c1ccccc1`, for which the z-score is -2.84 in assay [1]; 0.658 in [2]; -4.68 in assay [3]; -3.57 in [4]; -4.03 in assay [5]; -2.06 in assay [6]. The z-score in [7] is 0.315 (inactive); in assay [8], -1.01; in assay [9], -2.53; in [10], -2.6 (inactive).
On to `COC(=O)C1=CC(CCCO)=CC(c2ccc(CN3CCCC3)cc2)N(Cc2cc3c(cc2Br)OCO3)C=C1C(=O)OC` (stereo not given), for which the z-score in assay [1] was -0.392; in assay [2] it was 0.151; in [3] it was 0.0308; in assay [4] it was 0.0875; in assay [5], 0.046; in [6] it was 0.516. For the same compound, the z-score is -0.251 (inactive) in assay [7], 0.144 in assay [8], -0.0408 in assay [9] and 0.652 (inactive) in assay [10].
For `COCCCNC(=O)[C@@]1(c2ccc([N+](=O)[O-])cc2)CC(=O)N(C(C)C)[C@@H]1c1ccc(CO)cc1`, the z-score in [1] is 1.12; in [2], 1.22; in assay [3] it was 0.603; in [4], 0.105; in assay [5], 0.243; in assay [6], -0.0251. Further, the z-score was -0.612 (inactive) in [7], -0.795 in [8], -1.28 in [9] and 0.985 (inactive) in assay [10].
Turning to `COc1ccc(C#Cc2ccc3c(c2)[C@]2(C(=O)N3)[C@H](C(=O)N3CCCCCCC3)[C@H]3C(=O)O[C@H](c4ccccc4)[C@H](c4ccccc4)N3[C@@H]2c2ccc(O)cc2)cc1`, the z-score is -0.636 in assay [1]; 1.61 in assay [2]; -0.984 in assay [3]; 0.171 in assay [4]; -1.05 in assay [5]; -1.2 in assay [6]. Also, the z-score is 1.34 (inactive) in assay [7], -0.582 in [8], -0.191 in [9] and 0.601 (inactive) in assay [10].
As for `C=C(/C(=C/C[C@H](OC(=O)c1ccncc1)c1ccccc1OCCO)c1cnc2ccccc2c1)C(C)C`, the z-score was 0.0894 in assay [1]; -0.253 in [2]; -0.444 in [3]; -1.26 in assay [4]; -0.906 in [5]; 0.96 in [6]. The z-score in [7] was -0.482 (inactive); in [8] it was -0.331; in assay [9] it was -0.174; in assay [10], 1.35 (inactive).
Turning to `C=CCNC(=O)[C@H]1[C@@H]2C(=O)O[C@@H](c3ccccc3)[C@@H](c3ccccc3)N2[C@@H](c2ccc(OCCO)cc2)[C@]12C(=O)Nc1ccc(C#CCNC(N)=O)cc12`, the z-score is 0.292 in assay [1]; 1.63 in assay [2]; -0.529 in assay [3]; -1.41 in [4]; -0.062 in [5]; -1.11 in assay [6]. In addition, the z-score was -0.657 (inactive) in [7], -0.0816 in [8], 0.938 in assay [9] and -0.805 (inactive) in assay [10].
For `COC(=O)[C@@]1(Cc2ccc(F)cc2)[C@H]2c3cc(C(=O)N4CCCC4)n(C)c3C[C@H]2CN1C(=O)c1ccccc1`, the z-score was -0.893 in [1]; 0.502 in assay [2]; -0.429 in [3]; -1.63 in [4]; -1.01 in assay [5]; 1.29 in assay [6]. The z-score was -1 (inactive) in assay [7], -0.392 in [8], -0.206 in [9] and 1.13 (inactive) in assay [10].
In the case of `C=CCC(OC(C)=O)[C@@H]1[C@@H](N(Cc2ccc(-c3cccc(C(F)(F)F)c3)o2)C(=O)c2cccc3ccccc23)c2cc(OCCCO)ccc2N1C(=O)Cc1ccc(OC)cc1` (stereo not given in full), the z-score in [1] was 0.546; in assay [2], 0.612; in [3] it was 0.598; in assay [4], -1.16; in assay [5] it was -1.76; in assay [6], 2.32. Also, the z-score is 0.0601 (inactive) in assay [7], -0.748 in [8], -0.0799 in [9] and 0.643 (inactive) in assay [10].
Regarding `COCCOC(=O)N1C(=O)[C@@]2(c3cc(C#CCNC(N)=O)ccc31)[C@H](c1ccc(O)cc1)N1[C@H](c3ccccc3)[C@H](c3ccccc3)OC(=O)[C@H]1[C@@H]2C(N)=O`, the z-score in assay [1] is 1.66; in assay [2] it was -0.654; in [3], 0.405; in [4] it was 0.337; in assay [5], -0.933; in [6], 2.07. Further, the z-score in [7] was -0.0574 (inactive); in assay [8], -0.932; in assay [9] it was -0.139; in assay [10], 0.934 (inactive).
For the compound `COc1ccc(C#Cc2ccc3c(c2)[C@]2(C(=O)N3)[C@H](C(=O)Nc3nc4ccccc4s3)[C@H]3C(=O)O[C@H](c4ccccc4)[C@H](c4ccccc4)N3[C@@H]2c2ccccc2OCCO)cc1`, the z-score in [1] was 0.609; in [2], 1.61; in [3], 0.211; in assay [4], -0.708; in assay [5], -0.451; in assay [6], -2.79. The z-score in assay [7] is 3.69 (inactive); in [8] it was -1.03; in [9], -1.27; in assay [10], -0.801 (inactive).
Consider `C[C@]1(C(=O)NCCN2CCOCC2)c2ccccc2C(=O)N(Cc2cc(F)cc(C(F)(F)F)c2)[C@H]1c1ccc(CO)cc1`, for which the z-score in assay [1] is 0.13; in assay [2], -0.35; in assay [3] it was 0.545; in assay [4], -0.89; in assay [5], 0.231; in assay [6], 2.36. Besides, the z-score was 0.835 (inactive) in assay [7], 0.695 in assay [8], -0.714 in assay [9] and 0.693 (inactive) in [10].
For the compound `C=CCNC(=O)[C@H]1[C@@H]2C(=O)O[C@@H](c3ccccc3)[C@@H](c3ccccc3)N2[C@@H](c2ccc(O)cc2)[C@]12C(=O)N(C(=O)OCCOC)c1ccc(C#CCC(C(=O)OC)C(=O)OC)cc12`, the z-score in assay [1] is 1.1; in assay [2], -0.206; in [3] it was -0.615; in assay [4], -2.93; in [5] it was -4.49; in [6], -1.26. In addition, the z-score was 0.448 (inactive) in [7], -1.34 in assay [8], -1.83 in [9] and 0.979 (inactive) in assay [10].
For the compound `CC=CC(O)C1C=CC2C(=O)NC(=O)C2N1Nc1ccccn1` (stereo not given), the z-score in assay [1] is 0.0403; in [2], -1.24; in [3], -0.154; in [4], -0.228; in assay [5], -0.496; in assay [6], 0.0853. The z-score in assay [7] is -0.288 (inactive); in assay [8], 0.137; in [9], -0.121; in assay [10], -1.14 (inactive).
